Data on 23 sequences can be found in the OligoGym collection.
Further: reference of the scale not given here.

The target in the first assay is TNKS. Put plainly: pooled miR-30 sensor sort-seq; sequence = guide strand. The settings on record: shRNA.
For TTAGCTAAGTCTGCTTCTCTGG, the sensor-assay potency score (higher = more potent) is -0.647.
As to TTTTGCTGAAGGATCTGCCAGG, the sensor-assay potency score (higher = more potent) was -0.435.
Same read-out and setting: for TTCTCGAATAGTACTTTGCATC the value was -0.948; for TATAGGTGTACTCTCACTCAGA, -0.676.
Still for that read-out and setting: for TACTCTACAACAGACACGCGGT the value was -0.0381; for TGTTCTACAACATCCTTCCTTC, 0.712.
On the same count and under the same terms, for TTTCATTAACATTTGCTCCTTT the value was 0.974; for TAACTTTAGCTAAGTCTGCTTC, -0.439.
With TTTAATAGCAGCTTCATGCAGA, the sensor-assay potency score (higher = more potent) is 0.637.
On the same count and under the same terms, the figure for ATGAACATCAGCACCATGCTGA is 0.272.
Take TTGCATGAACATCAGCACCATG: the sensor-assay potency score (higher = more potent) was -0.893.

The next assay addresses TNP2. The assay is described as above. The settings on record: shRNA.
In the case of TTTCTGTTCTTGGGGCAGCGGC, the sensor-assay potency score (higher = more potent) is -1.14.
On the same count and under the same terms, the figure for AAGTTCTTTCTGTTCTTGGGGC is -0.319; for TTCTTTCTGTTCTTGGGGCAGC it is -0.411; for TGGACTAGTGTTGGGACTCTGG it is -0.968.
On the same count and under the same terms, the figure for TTGGTTTTGTACACCTGCTGGA is 0.278; for TACACCTGCTGGATCCTCTTGG it is 0.0749; for TTTTGTGGCGCTTTGGTGGTGG it is 0.492.
Take TTTGGTGGTGGACTAGTGTTGG: the sensor-assay potency score (higher = more potent) is -0.0566.
TTGTACACCTGCTGGATCCTCT yielded a sensor-assay potency score (higher = more potent) of -0.394.
The sequence TCTGTCTGCAACTCTGGCTGAA returned a sensor-assay potency score (higher = more potent) of -0.415.
Same read-out and setting: the figure for TGGTTTTGTACACCTGCTGGAT is -0.833; for TTGCCTTCCAAGTTCTTTCTGT it is 0.0693.
